Measured values published in PubChem BioAssay (Tox21).
Results filed as inconclusive are left out. A number with no mark means an inactive call. Calls follow the shape of the dose curve; as a rule, active = well fitted activation curve with a large enough effect in the signal ratio in the repeat runs (not every such curve was filed as active); inconclusive = weak or mixed curves, or effect the other way; inactive = no such curve, though single readings can be large or run the other way; the % refers to the signal ratio.

These compounds were tested against Peroxisome proliferator-activated receptor gamma (Homo sapiens) (UniProt P37231) (assay: qHTS assay to identify small molecule agonists of the peroxisome proliferator-activated receptor gamma (PPARg) signaling pathway (AID 743094)). Settings: HEK293H PPARg-UAS-bla, beta-lactamase FRET ratio, 17 h; series mostly up to 57 µM; activation: at the top concentration.
Description: U.S. Tox21 Program National Center for Advancing Translational Sciences [NCATS] NIH Chemical Genomics Center [NCGC] U.S. Environmental Protection Agency [EPA] National Institutes of Environmental Health Sciences [NIEHS] National Toxicology Program [NTP] U.S. Food and Drug Administration [FDA] Tox21 Assay Overview: The peroxisome proliferator-activated receptors (PPARs) are lipid-activated transcription factors of the nuclear receptor superfamily with three distinct subtypes namely PPAR alpha, PPAR delta (also called PPAR beta) and PPAR gamma (PPARg). All these subtypes heterodimerize with Retinoid X receptor (RXR) and these heterodimers regulate transcription of various genes. PPAR-gamma receptor (glitazone receptor) is involved in the regulation of glucose and lipid metabolism. To identify the compounds that activate PPAR-gamma signaling, GeneBLAzer PPAR gamma UAS-bla HEK293H cell line (Invitrogen, Carlsbad, CA, USA) containing a beta-lactamase reporter gene under control of the control of an upstream activator sequence (UAS) stably integrated into HEK293H cells was used to screen Tox21 compound library.
Tox21 Assay Protocol Summary: PPARg-bla cells were dispensed at 3000 cells/6uL/well in 1536-well black wall/clear bottom plates using a Multidrop Combi (Thermo Fisher Scientific, Waltham, MA) dispenser. After the assay plates were incubated at 37C and 5% CO2 for 5 h, 23 nL of compounds dissolved in DMSO, positive controls or DMSO only was transferred to the assay plate by a Pintool station (Kalypsys, San Diego, CA). The assay plates were incubated at 37C for 17 h. After 1 uL of LiveBLAzerTM B/G FRET substrate was added using a Bioraptr Flying Reagent Dispenser (FRD) workstation (Beckman Coulter, Indianapolis, IN, USA), the plates were incubated at room temperature for 1 h, and fluorescence intensity was measured by an Envision plate reader (PerkinElmer, Shelton, CT).
% is scaled to controls: 0 for no effect and ±100 for the full control effect.

Peroxisome proliferator-activated receptor gamma (Homo sapiens), sequence (P37231 whole entry, looked up): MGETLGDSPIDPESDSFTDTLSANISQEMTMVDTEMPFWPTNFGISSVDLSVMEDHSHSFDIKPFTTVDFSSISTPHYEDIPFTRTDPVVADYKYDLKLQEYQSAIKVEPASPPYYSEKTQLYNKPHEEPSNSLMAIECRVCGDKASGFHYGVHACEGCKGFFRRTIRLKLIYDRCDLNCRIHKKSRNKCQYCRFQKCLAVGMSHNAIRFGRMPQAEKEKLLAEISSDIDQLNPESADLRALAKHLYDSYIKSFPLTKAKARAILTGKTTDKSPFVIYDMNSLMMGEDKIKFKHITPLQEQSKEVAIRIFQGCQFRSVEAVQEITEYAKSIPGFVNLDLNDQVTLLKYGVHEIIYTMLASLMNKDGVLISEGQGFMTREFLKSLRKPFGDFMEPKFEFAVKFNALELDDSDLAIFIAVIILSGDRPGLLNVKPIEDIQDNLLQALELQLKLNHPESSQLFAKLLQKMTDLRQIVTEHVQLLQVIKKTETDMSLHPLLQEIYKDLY

SMILES | activation
c1ccc(CCNc2nc(-c3ccccc3)cs2)cc1 | -8.95%
C=CC(C)(O)CC/C=C(/C)CCC=C(C)C (stereo not given) | 1.88%
Cc1ccc(NC(=O)c2ccc(CN3CCN(C)CC3)cc2)cc1Nc1nccc(-c2cccnc2)n1 | -0.236%
CCCCCC1CCC(=O)O1 (stereo not given) | -1.35%
CCCCCCCCCCCCCCCCCCCl | -5.7% [at 7.08 µM]
CC(Cc1ccccc1)(NC(=O)CN)c1ccccc1 (stereo not given) | -4.28%
CC(C)CCCCCCCOC(=O)c1ccc(C(=O)OCCCCCCCC(C)C)c(C(=O)OCCCCCCCC(C)C)c1 | -4.34%
OCCCO | -0.112% [at 78.9 µM]
O=C(Nc1ccc2c(c1)Cc1ccccc1-2)C(F)(F)F | 0.634%
CCCCCCCCCCCCSC#N | -3.35%
CC(C)NC(=O)c1ccccc1N | -2.52%
COC(=O)c1cc(Cl)ccc1[N+](=O)[O-] | -0.423%
CC(C)(C(=O)O)c1ccc(C(O)CCCN2CCC(C(O)(c3ccccc3)c3ccccc3)CC2)cc1 (stereo not given) | 0.199%
CC(C)=CCC[C@H](C)CCO | 1.78%
Clc1cc(Cl)c2c(c1)N=C1CCCCCN1C2 | 4.4%
CC(=O)c1cccnc1 | 5.64%
CCCCCCCCOCCCN | -7.97%
Cc1cc(C)c(C)c(O)c1 | -8.61%
Cc1cccc(C)c1NC(=O)CN1CCCC1 | -0.976%
CCCCCCCCCCCC(=O)OCC | -0.607%

SMILES | activation
COc1ccc(/C=C/S(=O)(=O)NC(=O)c2ccc(C)cc2Cl)cc1 | 2.48%
CC(C)Oc1ccccc1O | 1.79%
N#CCCCC(C#N)CCC#N (stereo not given) | 1.07%
C/C(=C(\CCO)SS/C(CCO)=C(\C)N(C=O)Cc1cnc(C)nc1N)N(C=O)Cc1cnc(C)nc1N | 0.353%
CCCCCCCCCCCCCCCCC(=O)O | 2.92%
COC(=O)/C=C/C(C)=C\C=C\C(C)=C\C=C\C=C(C)\C=C\C=C(C)\C=C\C(=O)O | 1.99%
O=C(O)c1ccncc1 | -0.65% [at 78.9 µM]
CC(CCl)OC(C)CCl (stereo not given) | -2.16%
Oc1ccc(Oc2ccccc2)cc1 | -3.3%
CC1(C)C(=O)NC(=O)N1CO | -0.742%
OCCc1ccncc1 | 4.41%
C[C@H](CN1CCCC1)C(=O)c1ccc(C(F)(F)F)cc1 | -2.38%
CCN(CCCCOC(=O)c1ccc(OC)c(OC)c1)C(C)Cc1ccc(OC)cc1 (stereo not given) | -6.79% [at 26.2 µM]
CCOc1ccc(NC(C)=O)cc1N | -2.86% [at 78.9 µM]
CC(=O)Oc1cccc2c1C(=O)c1c(OC(C)=O)cc(C(=O)O)cc1C2=O | 1.28%
O=C(c1ccc(Cl)cc1)c1ccc(Cl)cc1 | 2.83%
C1CCN(CN2CCCCC2)CC1 | 1.62%
CC(C)=CCCC(C)C=O (stereo not given) | -0.692%
CCCCCCCCCCCCCCCCN | -2.94%
C=Cc1ccc(C=C)cc1 | -8.84% [at 78.9 µM]
